Assay outcomes: PubChem BioAssay, National Center for Advancing Translational Sciences (NCATS)
An excerpt weighted towards active compounds, which were near 12% of everything screened.
Sfp inh = blocks B. subtilis Sfp PPTase activity | Q9F4F7 | Biochemical Sfp PPTase activity, qHTS | Potency, µM, without a hit: largest response in the series, negative = inhibition, hits mostly inhibitors | hit rate 3.5% among 310,000;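 further: the enzyme is Sfp with the accession as filed and its product quenches rhodamine fluorescence; 0% = enzyme reaction without inhibitor and -100% = no enzyme wells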
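With Hepes-Na pH 7.6 buffer containing 10 mM MgCl2, Sfp (15 nM) modified BHQ-2-YbbR (12.5 uM) using rhodamine-CoA (5 uM). Two reads 30 minutes apart at 525/598 nm yielded each well's rate.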
HP1b binding inh = inhibitors of HP1-beta chromodomain binding to methylated histone tails. AlphaScreen HP1-beta / biotin-H3K9me3 peptide binding. Potency, µM (doses to about 114 µM), without a hit: at the highest dose activity change, negative = inhibition, actives largely listed as inhibitors. hit rate 0.56% among 390,000; further: nearly all actives have a fitted effect of over 70% in size
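AlphaScreen: HP1-beta (50 nM) preformed 30 min with biotin-H3(1-18)K9me3 peptide (50 nM) in PBS pH 7.4, 0.01% Tween-20. Compound added for 30 min at RT, then streptavidin donor/nickel chelate acceptor beads (10 ug/mL) for 30 min.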
JMJD2A Tudor inh = blocks the human JMJD2A Tudor domain; O75164; AlphaScreen JMJD2A-Tudor / H3K4me3 peptide binding; Potency, µM (series often up to 114 µM), inactives show top-dose activity change, negative = inhibition, usual class: inhibitors; hit rate 4.4% among 390,000; further: on the % scale 0 is the no-effect control and ±100 the full control effect; nearly all actives have a fitted effect of over 50% in size
BAZ2B inh = blocks human BAZ2B. Q9UIF8. AlphaScreen BAZ2B-H3K14Ac peptide displacement. Potency, µM (top dose mostly 114 µM), without a hit: at the top dose activity change, negative = inhibition, hits mostly inhibitors. hit rate 4.4% among 360,000; further: on the % scale 0 is the no-effect control and ±100 the full control effect; nearly all actives have a fitted effect of over 60% in size
Target sequence (Q9UIF8 whole entry, looked up): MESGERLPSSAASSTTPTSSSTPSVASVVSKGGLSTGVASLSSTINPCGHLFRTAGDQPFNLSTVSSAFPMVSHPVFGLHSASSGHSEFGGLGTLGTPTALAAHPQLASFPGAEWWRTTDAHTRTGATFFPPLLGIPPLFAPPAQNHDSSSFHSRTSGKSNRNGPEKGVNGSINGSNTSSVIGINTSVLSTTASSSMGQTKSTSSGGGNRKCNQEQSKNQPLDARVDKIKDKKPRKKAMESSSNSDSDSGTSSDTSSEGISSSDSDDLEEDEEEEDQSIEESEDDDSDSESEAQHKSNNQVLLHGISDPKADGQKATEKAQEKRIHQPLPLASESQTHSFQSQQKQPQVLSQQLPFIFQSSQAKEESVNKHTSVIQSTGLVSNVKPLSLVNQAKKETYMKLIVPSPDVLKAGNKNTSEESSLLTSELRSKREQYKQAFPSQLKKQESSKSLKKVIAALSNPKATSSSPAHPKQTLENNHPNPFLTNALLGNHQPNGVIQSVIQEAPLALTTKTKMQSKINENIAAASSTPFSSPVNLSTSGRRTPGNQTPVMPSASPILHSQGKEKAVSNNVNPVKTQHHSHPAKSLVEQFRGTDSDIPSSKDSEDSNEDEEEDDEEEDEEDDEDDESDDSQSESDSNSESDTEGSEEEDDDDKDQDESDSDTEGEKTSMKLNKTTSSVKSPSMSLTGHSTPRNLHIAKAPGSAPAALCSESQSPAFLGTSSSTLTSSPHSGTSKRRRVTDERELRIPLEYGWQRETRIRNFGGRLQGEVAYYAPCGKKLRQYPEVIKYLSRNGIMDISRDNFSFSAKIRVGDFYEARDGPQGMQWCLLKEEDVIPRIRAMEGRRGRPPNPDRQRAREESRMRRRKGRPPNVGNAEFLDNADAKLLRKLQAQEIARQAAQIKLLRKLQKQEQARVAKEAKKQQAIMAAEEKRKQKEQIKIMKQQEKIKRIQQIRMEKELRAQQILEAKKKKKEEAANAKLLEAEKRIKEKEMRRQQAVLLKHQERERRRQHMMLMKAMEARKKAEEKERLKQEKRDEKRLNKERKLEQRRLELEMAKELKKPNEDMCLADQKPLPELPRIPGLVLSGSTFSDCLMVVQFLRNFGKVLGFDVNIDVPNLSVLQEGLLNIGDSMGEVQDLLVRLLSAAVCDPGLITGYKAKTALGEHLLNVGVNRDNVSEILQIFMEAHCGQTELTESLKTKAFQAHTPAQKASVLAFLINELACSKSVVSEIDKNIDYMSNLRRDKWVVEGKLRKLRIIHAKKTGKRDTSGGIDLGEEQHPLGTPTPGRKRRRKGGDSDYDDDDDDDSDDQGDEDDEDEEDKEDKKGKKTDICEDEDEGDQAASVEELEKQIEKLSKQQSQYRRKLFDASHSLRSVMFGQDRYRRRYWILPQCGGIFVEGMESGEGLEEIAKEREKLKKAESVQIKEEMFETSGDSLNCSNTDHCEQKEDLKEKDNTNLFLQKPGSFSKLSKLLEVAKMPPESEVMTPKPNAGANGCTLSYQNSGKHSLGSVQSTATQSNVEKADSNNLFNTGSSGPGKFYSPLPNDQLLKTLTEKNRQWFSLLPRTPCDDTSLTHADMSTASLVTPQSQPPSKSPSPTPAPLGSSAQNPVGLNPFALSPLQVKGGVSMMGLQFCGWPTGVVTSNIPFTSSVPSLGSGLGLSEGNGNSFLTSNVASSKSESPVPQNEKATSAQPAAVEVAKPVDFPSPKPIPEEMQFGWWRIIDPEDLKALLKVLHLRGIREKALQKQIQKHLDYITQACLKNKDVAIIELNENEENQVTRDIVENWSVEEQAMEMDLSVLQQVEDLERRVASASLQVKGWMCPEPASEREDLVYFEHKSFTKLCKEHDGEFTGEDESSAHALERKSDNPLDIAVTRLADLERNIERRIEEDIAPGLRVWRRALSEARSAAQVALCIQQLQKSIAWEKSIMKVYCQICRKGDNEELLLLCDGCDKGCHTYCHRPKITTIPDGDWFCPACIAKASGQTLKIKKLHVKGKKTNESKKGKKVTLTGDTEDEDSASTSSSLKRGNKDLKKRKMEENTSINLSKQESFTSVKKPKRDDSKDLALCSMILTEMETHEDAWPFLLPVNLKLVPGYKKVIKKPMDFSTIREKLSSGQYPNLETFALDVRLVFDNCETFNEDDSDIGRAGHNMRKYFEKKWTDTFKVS
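BAZ2B 50 nM plus b-H3(5-23)K14Ac 50 nM, PBS pH 7.4/0.01% Tween-20, 30 min RT; compound added (max 110 uM), 30 min RT; streptavidin donor/Ni-chelate acceptor beads 10 ug/mL final, 20 min dark; AlphaScreen read.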
L3MBTL1 block = blocks human L3MBTL1; AID 485360; AlphaScreen L3MBTL1–H3K9me1 peptide binding; Q9Y468; Potency, µM (series often up to 57.1 µM), without a hit: at the highest dose activity, negative = inhibition, usual class: inhibitors; hit rate 0.66% among 230,000; further: on the % scale 0 is the no-effect control and ±100 the full control effect; nearly all actives have a fitted effect of over 60% in size
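First, the protein-peptide complex forms for 30 min at room temperature (L3MBTL1 50 nM, biotinylated H3K9me1 peptide 75 nM). Next, compounds are pin-transferred and incubated 30 min. Finally, AlphaScreen beads are added and read after 30 min.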
G9a inh = inhibitors of human histone lysine methyltransferase G9a; AID 504332; hit rate 8.8% among 350,000; Q96KQ7; Potency, µM (doses to about 102 µM), for inactives: top-dose activity, negative = inhibition, hits mostly inhibitors; G9a H3K9 monomethylation, AlphaScreen, 2 h; further: on the % scale 0 is the no-effect control and ±100 the full control effect; nearly all actives have a fitted effect of over 75% in size
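Compounds were preincubated with 20 nM G9a for 15 min, after which biotinylated H3K9 peptide (500 nM) and SAM (20 uM) started a 2 h room-temperature reaction. Monomethylated product was quantified by antibody-based AlphaScreen chemiluminescence.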
An asterisk follows results filed as active; ? = inconclusive; · = not tested or not shown; [ ] = another dose, or the depositor's remark. The call rests on the fitted dose curve; in most records, active means well fitted curve in the direction sought with a large enough effect; inconclusive means small, poorly fitted or top-dose-only effect, or another doubt; inactive means no such curve, though single readings can be large; an effect the other way counts as inactive or inconclusive. Potency means the concentration at half of the fitted maximal effect.

SMILES	Sfp inh	HP1b binding inh	JMJD2A Tudor inh	BAZ2B inh	L3MBTL1 block	G9a inh
COc1ccc2ccccc2c1CNC(C)c1ccccc1 (stereo unspecified)	-21%	-5%	79µM*	?	-9%[2.29 µM]	20%[0.501 µM]
COc1cc2c3nnc(-c4ccc(F)cc4)c-3cn(Cc3ccc(F)cc3)c2cc1OC	-8%	23%	-23%	-2%	·	50µM*
O=S(=O)(c1ccc2c(c1)OCCO2)C1CCC(S(=O)(=O)c2c(F)cccc2F)CC1 (stereo unspecified)	·	43%	-14%	8%	-3%	4%[12.7 µM]
COc1cc2[nH]c(=S)nc(NCc3ccccn3)c2cc1OC	-17%	21%	-23%	6%	·	50µM*
COc1ccc(-c2nc3ccccc3o2)cc1NC(=O)c1cccc2c(Cl)cccc12	·	21%	-10%	-12%	·	0%[59 µM]
Cn1c(=O)c(C(=O)COC(=O)c2cc(-c3ccccc3)nc3ccccc23)c(N)n(Cc2ccccc2)c1=O	15%	·	·	?	-2%	79µM*
COc1cc(CNC(=O)c2ccc3nc(Cc4ccccc4)oc3c2)cc(OC)c1OC	·	36%[57 µM]	-28%	16%	·	4%[59 µM]
COc1cc(C(=O)COC(=O)c2cc([N+](=O)[O-])ccc2N2CCOCC2)ccc1OC(F)F	·	16%	-27%	-3%	-4%	32µM*
Cc1oc2c(cc(NS(=O)(=O)c3ccc(F)cc3)c3ccccc32)c1C(=O)O	3%	?	-35%	-32%	·	?
Cn1c(=O)c2c(nc3n2CC(O)CN3c2ccc(O)cc2)n(C)c1=O (stereo unspecified)	4%	15%	-24%	-2%	-5%	79µM*
Cc1ccc(-c2noc(C3CC(=O)N(c4ccc5c(c4)OCCO5)C3)n2)cc1 (stereo unspecified)	·	70%	-22%	-13%	·	4%[59 µM]
O=S(=O)(c1ccc2c(c1)CCCN2)N1CCCC1	·	25%	-12%	2%	1%	-11%[2.33 µM]
C/C(=N\Nc1ncc(Cl)cc1Cl)c1ccccn1	-23%	12%	?	22µM*	-23%	45µM*
CC1CCN(CC(=O)Nc2ccc(N3CCCCCC3)cc2)CC1	-27%	22µM*	20µM*	20µM*	?	10µM*
CCCN1C(=O)CC(C(=O)OC)=C1C	13%	21%	0%	2%	·	1%[12.7 µM]
CN1C(C(=O)Nc2ccc(C(=O)O)cc2)=C(O)c2ccccc2S1(=O)=O	·	-6%	79µM*	-29%	7%	?
COC(=O)c1cccc(NC(=O)CSc2nnc(C3CC3)n2C)c1	2%	31%	-6%	1%	·	-2%
CCCCn1c(N)c(N(CC(C)C)C(=O)c2ccco2)c(=O)[nH]c1=O	·	27%	4%	9%	?	50µM*
O=S(=O)(Nc1ccccn1)c1ccc(Cl)c2ccccc12	0%	6%	2%	-15%	4%	?
CCN(CC)c1ccc(NC(=O)C2=CC=CN3CCS(=O)(=O)N=C23)cc1	·	-23%	?	45µM*	-9%	?
CC1(C2(O)CCCCC2)NCCc2ccccc21 (stereo unspecified)	·	71µM*	0.89µM*	35µM*	6%	32µM*
COCCN(C)Cc1cn(-c2ccc(F)cc2F)nc1-c1ccccc1C	89µM*	27%	-2%[11.4 µM]	19%	-6%	·
CC(C)c1ccc(S(=O)(=O)Nc2ccc3c(c2)OCO3)cc1	·	35%	-21%	·	-9%	·
O=C(NN=C1C2CC3CC1CC(Cl)(C3)C2)c1ccccn1	7.9µM*	39%	-23%	-16%	·	-7%
CS(=O)(=O)N1N=C(c2ccco2)CC1c1ccc(Br)cc1 (stereo unspecified)	-9%	46%	-4%	-11%	0%	35µM*
SMILES	Sfp inh	HP1b binding inh	JMJD2A Tudor inh	BAZ2B inh	L3MBTL1 block	G9a inh
COc1cc(OC)c2c(C)cc(=O)oc2c1C(CCN1CCOCC1)c1ccc2c(c1)OCO2 (stereo unspecified)	-6%	14%	-30%	-28%	·	-1%[59 µM]
CCN(CCNC(=O)C1CCN(S(=O)(=O)c2cccc3nsnc23)CC1)c1ccccc1	-1%	-27%	?	?	-14%	50µM*
CN1CCN(Cc2cn[nH]c2-c2ccc(F)cc2F)[C@@H](c2ccccc2)C1	14%	10%	-13%	2%	-19%	12%
O=C(O)C1CCN(S(=O)(=O)Cc2ccccc2)CC1	5%	33%	-8%	5%	·	?
CSC1=C(C#N)C(c2ccccc2)C(C(C)=O)=C(C)N1 (stereo unspecified)	19%	60%	11%	-12%	5%	3%
Cc1ccccc1-c1cc(Nc2ccccc2)ncn1	9%	·	·	·	·	4%[0.501 µM]
Cc1cc(C)n(CCCNCC(O)c2ccccc2)n1 (stereo unspecified)	-18%	?	79µM*	?	4%	22µM*
O=S(=O)(c1ccc2oc(=S)[nH]c2c1)N1CCOCC1	·	-41%	79µM*	-38%	1%	1.3µM*
CC(=O)Cc1nsc(NC(=O)C2Cc3ccccc3C(=O)O2)n1 (stereo unspecified)	12%	12%	-27%	-10%	·	56µM*
CC[C@H](C)[C@H](NC(=O)CNC(=O)[C@@H](NC(=O)[C@@H](NC(=O)[C@H](Cc1ccc(O)cc1)NC(=O)[C@H](CC(C)C)NC(=O)[C@H](C)NC(=O)[C@H](CCC(N)=O)NC(=O)CNC(=O)[C@@H]1CCCN1C(=O)CNC(=O)[C@H](Cc1ccccc1)NC(=O)[C@H](Cc1cnc[nH]1)NC(=O)[C@@H](NC(=O)CNC(=O)[C@H](CCCNC(=N)N)NC(=O)[C@H](CCCNC(=N)N)NC(=O)[C@@H](NC(=O)[C@H](CC(N)=O)NC(=O)[C@@H](N)CS)[C@@H](C)O)[C@@H](C)CC)[C@@H](C)O)[C@@H](C)O)C(=O)O	-15%	·	·	·	·	·
O=C(N/N=C/c1cccc2cccnc12)c1ccccc1O	16%	39%	7.9µM*	7.1µM*	6.3µM*	41%
Brc1ccccc1OCCCCCN1CCCC1	-15%	·	·	-4%	-2%	4%[0.0925 µM]
CCCCCC(=O)Nc1cccc(C2=NOC3(C2)C[C@@H](C(N)=O)N(C(=O)C2(C)CC2)C3)c1 (stereo partly specified)	13%	24%	-28%	-12%	·	29%[12.7 µM]
Cc1ccc(-c2nc(CS(=O)CC(=O)NC3CCC(C)CC3)c(C)o2)cc1 (stereo unspecified)	?	3%	-24%	-25%	·	50µM*
O=[N+]([O-])c1cccc(S(=O)(=O)Nc2cccc(-c3ccc(N4CCOCC4)nn3)c2)c1	·	11%	-16%	-9%	25%	10µM*
O=S(=O)(Nc1ccn(-c2ccccc2)n1)c1ccc(Br)cc1	-14%	21%	-11%	-13%	-13%[11.4 µM]	14µM*
O=C(NCCC1=CCCCC1)c1coc(=O)c(Br)c1	7%	15%	-12%	-6%	-10%	8%[59 µM]
COc1ccc(OC)c(S(=O)(=O)Nc2cc3c(cc2N2CCCC2)n(C)c(=O)c(=O)n3C)c1	-5%	7%	32µM*	50µM*	·	10µM*
COC1CCN(Cc2c(C(=O)N3CCc4ccccc4C3)nc3ccc(Cl)cn23)CC1	8%	11%	-10%	-5%	·	·
Oc1c(Br)cc(Br)cc1/C=N/c1nccs1	·	20%	-23%	?	-10%	1.6µM*
